Structures are written as SMILES. Inconclusive results are not listed. A call without a number means that no potency is given here. Active and inactive are the calls of the source. Calls follow the shape of the dose curve; as a rule, active = well fitted inhibition curve with a large enough effect; inconclusive = small, poorly fitted or top-dose-only effect; inactive = flat fitted curve, though single readings scatter.
Potency is read from the fitted curve at half-maximal effect.

Chain of DNA repair nuclease/redox regulator APEX1 (Homo sapiens) (P27695 whole entry, looked up): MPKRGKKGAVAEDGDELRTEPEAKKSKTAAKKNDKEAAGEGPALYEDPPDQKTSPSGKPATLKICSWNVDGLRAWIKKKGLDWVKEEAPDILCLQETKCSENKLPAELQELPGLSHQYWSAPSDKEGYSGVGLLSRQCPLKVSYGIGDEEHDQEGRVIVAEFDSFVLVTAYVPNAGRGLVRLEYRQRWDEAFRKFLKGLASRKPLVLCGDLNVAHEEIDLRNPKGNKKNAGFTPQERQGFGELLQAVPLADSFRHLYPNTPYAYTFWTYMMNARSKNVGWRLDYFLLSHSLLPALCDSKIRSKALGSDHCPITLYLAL

The experiment addresses DNA repair nuclease/redox regulator APEX1 (Homo sapiens) (UniProt P27695). Nature of the experiment: qHTS Validation Assay for Inhibitors of the Human Apurinic/apyrimidinic Endonuclease 1 (APE1) (AID 1705). As to conditions: purified APE1 endonuclease activity, fluorescence, titration; series mostly up to 57.1 µM. The gist of the method: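 Substrate: 50 nM final fluorophore/quencher THF-abasic duplex. Enzyme preincubated with compounds 15 min, RT. Progress derived from fluorescence difference, third minus first kinetic read.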
In general terms: Quantitative high-throughput screening tests each substance at several concentrations.
Take `CNCCC=C1c2ccccc2CCc2ccccc21`: the Potency result was “inactive”. The result for `CC(C)NC[C@@H](O)COc1cccc2ccccc12` reads 5.01 µM (active); that for `C[N+]1(CCCCC[N+]2(C)CCCC2)CCCC1`, “inactive”.

The values are drawn from PubChem BioAssay (NCATS).
